Results reported in ChEMBL document CHEMBL4513146, “CO-ADD screening of Karazin Kharkiv National University (Ukraine) compounds”.
Fewer than 10 of roughly 21,000 compounds showed an effect of 50% or more. Only a sample is shown. Entries with a potency or affinity are not part of this list.

Each molecule was assayed on Acinetobacter baumannii. Details: Concentration 32 ug.mL-1;; ASSAY_TEST Inhibition of Bacterial Growth; detection method Absorption (OD600); MEDIA CAMHB; plate type 384well; NBS; CORNING #3640; time 18 hr.
For `Cc1ccc(NC(=O)Cn2nc3c4c5c(sc4ncn3c2=O)CCCC5)c(Cl)c1`, the Inhibition was -9.66%. Molecule `COc1cccc(-n2ccn3c(SCC(=O)c4ccc(C)cc4)nnc3c2=O)c1` has an Inhibition of -4.26%. Molecule `COc1ccc(-c2cc3c4nn(CC(=O)Nc5cc(OC)cc(OC)c5)c(=O)n4ccn3n2)cc1` has an Inhibition of -11.34%. With `CCc1nnc2c(S(=O)(=O)N(Cc3cccc(C)c3)c3cccc(Cl)c3)cccn12` the Inhibition was 8.48%. `CCOc1ccc(C(=O)Cn2nc3n(CCC(C)C)c(=O)c4sccc4n3c2=O)cc1` was tested, and the Inhibition was 1.79%. Work on `O=C(CSc1nnc2c(=O)n(-c3ccc(Br)cc3)ccn12)Nc1cc(F)ccc1F` yielded an Inhibition of 0.45%. With `CCOc1ccc(-n2ccn3c(SCC(=O)c4ccc(C)cc4)nnc3c2=O)cc1` the Inhibition was 4.11%. With `CCOc1ccc(NC(=O)Cn2nc3c(Oc4ccc(C)cc4)nccn3c2=O)cc1` the Inhibition was 0.89%. Work on `CCc1nnc2ccc(S(=O)(=O)N(Cc3ccc(OC)cc3)c3cccc(F)c3)cn12` yielded an Inhibition of -12.55%. `COc1ccc(NC(=O)Cn2nc3c4c5c(sc4ncn3c2=O)CCCC5)cc1` showed an Inhibition of -5.35%. Molecule `COc1ccccc1NC(=O)Cn1nc2c3c4c(sc3ncn2c1=O)CCCC4` has an Inhibition of -5.75%. `O=C(CSc1nnc2c(=O)n(-c3cccc(F)c3)ccn12)Nc1ccc(Br)cc1` gave an Inhibition of 3.4%. `COc1cccc(Oc2nccn3c(=O)n(CC(=O)Nc4ccc5c(c4)OCO5)nc23)c1` gave an Inhibition of 0%. `Cc1ccc(-c2ccc3nn(CC(=O)Nc4ccc(C#N)cc4)c(=O)n3n2)cc1C` showed an Inhibition of 6.14%. `CCCc1nnc2c(=O)n(CC(=O)Nc3ccc(C(C)=O)cc3)c3ccccc3n12` showed an Inhibition of 9.58%. Molecule `Cc1ccc(-c2cc3c4nnc(SCC(=O)Nc5ccc(C#N)cc5)n4ccn3n2)cc1` has an Inhibition of -8.65%. In the case of `CCOc1ccc(NC(=O)Cn2nc3c(Oc4cccc(OC)c4)nccn3c2=O)cc1`, the Inhibition was 5.77%. Molecule `Cc1ccc(F)cc1NC(=O)CSc1nc2ccccc2n2c(C)nnc12` has an Inhibition of 5.49%. Molecule `Cc1ccc(Oc2nccn3c(=O)n(CC(=O)Nc4ccc(C)cc4Br)nc23)cc1` has an Inhibition of 2.31%. `CCCCn1c(=O)c2sccc2n2c(=O)n(CC(=O)c3ccc(C)cc3C)nc12` gave an Inhibition of -4.56%. In the case of `O=C(Cn1nc2nc(Nc3ccc(F)cc3)ccn2c1=O)Nc1cc(F)ccc1F`, the Inhibition was 12.46%.
